TROY signal inh = TROY signaling inhibition; 0.98% of 360,000 active; AID 1347056; Q293 LMP1-TROYcd NF-kB luciferase reporter, 4 h; inhibition, % at 10 µM;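 active means compounds whose plate-normalised and pattern-corrected inhibition of the luciferase reporter signal at the single screening dose is 50% or more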
TWEAK Fn14 block = inhibitors of TWEAK-Fn14 interaction signaling. TWEAK-stimulated Fn14 reporter cells, luciferase luminescence, 8 h. inhibition, % at 10 µM. 2% of 360,000 active; in the data active means inhibition above about 50%
CF NFkB inh = inhibitors of cystic fibrosis induced NF-kB; KKLEB NF-kB-GFP reporter, PAF-induced, GFP fluorescence overnight; inhibition, % at 5 µM; 0.86% of 360,000 active; AID 588850;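 active means at least 50% inhibition at 5 µM, scaled per plate between neutral and stimulator controls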;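 further: PAF is a Pseudomonas aeruginosa culture filtrate used as stimulus; plate controls were PAF-stimulated DMSO wells for no effect and unstimulated DMSO wells for full effect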
Peg3 prom inh = Peg3 promoter activity inhibition; HeLa PEG-Prom luciferase reporter, luminescence, overnight; inhibition, % at 20 µM; 1.7% of 360,000 active;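 active means inhibition of at least 50% at 20 µM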
HIF-2a block = inhibitors of HIF-2a; 0.72% of 360,000 active; inhibition, % at 18.8 µM; AID 624352; 786-0 RCC cells HIF-2a reporter, luciferase luminescence, overnight;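 active means inhibition of the luminescence signal of 40% or more relative to plate controls, in a single-dose primary screen at 18.75 µM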
KKLEB cytotox = counter-screen for CF NF-kB inhibitors: cytotoxicity | KKLEB CF airway cells viability, ATPlite luminescence, overnight; stronger effect = lower value; cells stimulated with P. aeruginosa culture filtrate | activity change (cytotoxicity), % at 5 µM | 0.36% of 360,000 active;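 active means corrected activity change at or below -50% at 5 µM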
Mdm2-MdmX confirm = confirmation of inhibitors of human Mdm2/MdmX interaction, set 2; inhibition, % at 8 µM; shares compounds with HIF-2a block; SaOS-2 split-luciferase Mdm2/MdmX complementation, luminescence; 99% of 740 active;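 active means mean inhibition of the luminescence signal across two replicates at or above 26 percent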
Target sequence (O15151 whole entry, looked up): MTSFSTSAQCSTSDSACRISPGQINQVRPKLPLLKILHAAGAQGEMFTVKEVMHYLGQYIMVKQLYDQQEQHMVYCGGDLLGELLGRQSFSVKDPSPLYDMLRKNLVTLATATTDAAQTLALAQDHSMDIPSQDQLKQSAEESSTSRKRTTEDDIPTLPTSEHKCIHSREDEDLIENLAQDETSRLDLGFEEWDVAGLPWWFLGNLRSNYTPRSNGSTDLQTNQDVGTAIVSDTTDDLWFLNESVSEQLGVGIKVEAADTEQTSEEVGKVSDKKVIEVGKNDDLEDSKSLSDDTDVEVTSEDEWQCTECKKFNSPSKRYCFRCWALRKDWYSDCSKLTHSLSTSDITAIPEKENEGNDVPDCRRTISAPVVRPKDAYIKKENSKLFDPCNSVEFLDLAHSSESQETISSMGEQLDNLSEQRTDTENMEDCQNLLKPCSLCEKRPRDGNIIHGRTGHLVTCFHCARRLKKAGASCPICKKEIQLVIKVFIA
Target sequence (Q00987 whole entry, looked up): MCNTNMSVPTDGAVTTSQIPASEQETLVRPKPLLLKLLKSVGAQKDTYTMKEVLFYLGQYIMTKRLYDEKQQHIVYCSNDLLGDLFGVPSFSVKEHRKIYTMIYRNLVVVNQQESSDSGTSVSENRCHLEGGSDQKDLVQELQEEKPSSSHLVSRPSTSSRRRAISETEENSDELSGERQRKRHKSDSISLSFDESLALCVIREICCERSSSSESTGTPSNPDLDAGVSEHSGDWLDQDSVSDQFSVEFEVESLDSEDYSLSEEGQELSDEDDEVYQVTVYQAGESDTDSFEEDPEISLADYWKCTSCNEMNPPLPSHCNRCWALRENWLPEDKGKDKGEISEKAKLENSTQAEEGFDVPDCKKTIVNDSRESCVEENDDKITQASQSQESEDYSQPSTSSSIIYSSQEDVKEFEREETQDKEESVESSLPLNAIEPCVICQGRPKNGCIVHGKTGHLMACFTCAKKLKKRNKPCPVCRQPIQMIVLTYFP
HIF-2a conf = HIF-2a inhibition, single concentration confirmation. shares compounds with HIF-2a block. 786-0 RCC cells, HIF-2a luciferase reporter luminescence, overnight. inhibition, % at 18.8 µM. 56% of 1,800 active;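 active means mean inhibition across four replicates of at least 40 percent at the single tested concentration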
HIF-1a counter = counter-screen for HIF-2a inhibitors: HIF-1a inhibition in MiaPaCa-2 cells; shares compounds with HIF-2a block; MiaPaCa-2 HIF-1a luciferase reporter, desferoxamine, overnight; inhibition, % at 18.8 µM; 72% of 1,800 active;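 active means mean inhibition of the reporter signal across four replicates at the single tested dose of 50% or more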
Numbers without * were called inactive; nt = no result shown. The list is not random: actives were taken first. Their share in the collection is about 4%.

SMILES	TROY signal inh	TWEAK Fn14 block	CF NFkB inh	Peg3 prom inh	HIF-2a block	KKLEB cytotox	HIF-2a conf	HIF-1a counter	others
CC(C)(C)C(=O)Cn1ncc(Cl)c(Cl)c1=O	3.0	96.5*	45.5	103.9*	94.9*	-17.5	-11.7	105.7*
COc1ccc(N2CCN(C(=O)c3cc(C4CC4)nn3-c3ccccc3)CC2)cc1	1.9	-0.6	6.3	5.6	-2.2	1.2	nt	nt
CCC(C(=O)NCc1ccccc1)n1c(CSCCOc2ccccc2)nc2ccccc21 (stereo not drawn)	nt	nt	nt	nt	64.0*	nt	74.2*	77.2*
CC(C)C[C@H](NC(=O)c1nc[nH]c1C(=O)N1CCN(C(=O)OC(C)(C)C)CC1)C(=O)OC(C)(C)C	1.9	-2.6	18.6	-3.6	-10.9	-10.0	nt	nt	Mdm2-MdmX confirm=99.2*
COc1cccc(NC(=O)CSc2nc3c([nH]c4ccccc43)c(=O)n2C)c1	-3.5	3.6	2.3	58.9*	51.4*	-16.6	0.0	25.7
COc1ccccc1NC(=O)CSc1nnc(CNC(=O)c2cccs2)o1	1.2	-7.7	-12.0	-6.3	0.7	0.6	nt	nt
Cn1cc([N+](=O)[O-])c(C(=O)Nc2ccc(-c3nc4ccccc4[nH]3)cc2)n1	-52.2	-32.1	28.2	-288.1	-194.2	4.4	nt	nt
COc1ccc(-c2cc3c(=O)n(CC(=O)NCCCN4CCC(N5CCCCC5)CC4)nc(C)n3n2)cc1	-4.4	-17.7	-10.3	5.5	0.6	17.5	nt	nt	Mdm2-MdmX confirm=72.7*
O=C(O)C1C2C=CC(O2)C1C(=O)NC1CCCc2ccccc21 (stereo not drawn)	-13.3	-2.3	-9.9	8.0	-2.1	6.6	nt	nt
O=C(NNC(=O)c1ccc(F)c(S(=O)(=O)N2CCOCC2)c1)c1ccc(Br)cc1	1.4	4.5	-0.8	9.8	-0.8	-1.4	nt	nt
N=c1nc(SCCC(=O)O)ss1	10.9	15.6	-7.9	5.7	68.6*	0.8	72.8*	45.9
Cc1ccc2c(c1)c(N=NC(N)=O)c(O)n2C	-19.8	-1.3	-27.9	9.6	7.5	-2.5	nt	nt
COc1cccc(CNC(=O)Cc2csc(NC(=O)Nc3ccccc3OC)n2)c1	-14.1	1.3	13.6	7.1	-21.5	-8.1	nt	nt
COc1ccc(-c2oc3ncn(CCN4CCOCC4)c(=N)c3c2-c2ccc(OC)cc2)cc1	-16.1	-7.1	14.2	38.6	45.4*	-24.5	12.3	85.5*
CS(=O)(=O)Nc1ccc(C2=NN(C(=O)C3CCCCC3)C(c3cccs3)C2)cc1 (stereo not drawn)	16.0	18.5	-7.8	21.7	6.6	3.5	nt	nt
COc1cc(/C=C2\COC/C(=C\c3ccc(O)c(OC)c3)C2=O)ccc1O	48.7	-12.0	91.0*	100.6*	93.1*	-43.8	nt	nt	Mdm2-MdmX confirm=102.7*
Oc1ccc(NCc2cccs2)cc1	21.4	-17.8	14.3	5.9	57.2*	2.3	25.5	78.0*
CCOc1ccc(OCc2ccc(C(=O)N(CC)CC)cc2)cc1	-17.8	-6.1	-5.5	-144.7	-150.6	9.4	nt	nt
N#Cc1c(N)nc(Sc2ccc(Cl)cc2)c(C#N)c1-c1ccccc1Cl	48.0	58.1*	45.9	52.4*	46.9*	-16.3	15.9	45.4
CCOc1ccc(N2C(=O)/C(=C\c3ccc(O)c(OC)c3)S(=O)(=O)C2c2cccc([N+](=O)[O-])c2)cc1 (stereo not drawn)	11.5	8.9	-15.9	-3.3	18.6	-5.6	nt	nt
O=C(Nc1ccc(C(F)(F)F)cc1)N1CCN(c2ccnc3cc(Cl)ccc23)CC1	57.8*	24.9	-10.5	37.6	44.6*	-9.7	16.3	76.3*
COC(=O)Cn1ccc(-c2ccc(Cl)cc2)c(C#N)c1=O	5.5	2.0	6.3	-2.9	57.4*	-2.2	4.4	1.6
O=C(Nc1ccccc1)C1=C(c2ccccc2)S(=O)(=O)CCS1(=O)=O	87.2*	87.6*	85.4*	108.6*	71.6*	-83.4*	45.0*	85.8*
CCCC[C@H](CN[C@@H](CNC)[C@H](C)CC)NCCC12CCC(CC1)C2	-20.0	-10.9	-11.7	102.2*	-7.4	-1.4	nt	nt	Mdm2-MdmX confirm=102.7*
COC(CNC(=O)c1c[nH]c2ccc(S(=O)(=O)N3CCC4(CC3)OCCO4)cc2c1=O)OC	28.0	-10.0	-4.5	0.9	9.5	2.1	nt	nt
SMILES	TROY signal inh	TWEAK Fn14 block	CF NFkB inh	Peg3 prom inh	HIF-2a block	KKLEB cytotox	HIF-2a conf	HIF-1a counter	others
COCCCNC(=O)CCn1c(=O)c2ccccc2n(CC(=O)NCCC2=CCCCC2)c1=O	-0.7	-11.6	1.8	-10.3	7.6	-3.1	nt	nt
Cc1ccccc1NC(=S)Nc1ccccn1	-10.7	9.2	-13.5	-64.3	-95.0	-5.1	nt	nt
COc1ccc(Oc2c(Cl)cnn(-c3ccc(Cl)c(Cl)c3)c2=O)cc1	6.8	2.2	-19.5	64.7*	83.9*	2.7	8.5	104.1*
CCCN(C)C[C@H]1Oc2ncc(Br)cc2C(=O)N([C@@H](C)CO)C[C@@H]1C	-0.8	5.4	8.0	-2.1	-11.2	5.9	nt	nt
O=C(Nc1cccnc1)c1cn(-c2ccccc2)nc1-c1cccs1	-40.9	3.1	8.4	-115.6	-189.6	1.1	nt	nt
CCC(CO)Oc1cc(NCc2ccc(Cl)cc2)c2ncn(C(C)C)c2c1 (stereo not drawn)	3.7	-0.2	14.8	14.8	3.4	-5.8	nt	nt
CCc1ccc(OCC(=O)NC(NC(=S)Nc2ccccc2OC)C(Cl)(Cl)Cl)cc1 (stereo not drawn)	24.8	24.5	2.2	43.6	49.9*	2.0	-1.2	28.5
CCOC(=O)/C(=C\c1ccc(Cl)cc1)c1nc2sc(C)c(C)c2c(=O)[nH]1	53.2*	103.8*	80.1*	108.3*	94.5*	-57.0*	97.7*	107.4*
O=C(COc1ccccc1C(=O)Nc1ccccc1)c1ccc(Br)cc1	0.3	-2.8	9.9	-12.8	-11.8	-4.6	nt	nt
CC1(C)CC(=O)C2=C(C1)NC1=C(C(=O)c3ccccc31)C2c1ccc(O)cc1 (stereo not drawn)	-9.1	11.6	2.6	14.3	43.8*	-7.5	19.5	39.8
CC(=O)c1ccc(OCC(O)Cn2nnc3ccccc32)cc1 (stereo not drawn)	-30.9	-13.6	-15.8	-53.1	-95.4	-12.1	nt	nt
N#Cc1ccc(CSc2nnc(-c3c[nH]c4ccccc34)n2-c2ccccc2)cc1	16.1	26.5	-0.1	18.8	46.6*	2.8	30.4	70.6*
C=CCC(Nc1ccccc1)C12C=CC(O1)C(C(=O)OC)=C2C(=O)OC (stereo not drawn)	40.0	27.1	38.5	92.1*	91.7*	-23.5	94.5*	97.6*
COc1ccc(C2/C=C\CN(C(=O)C3CC3)[C@H](Cc3ccccc3)C(=O)N2Cc2ccc(F)cc2)cc1 (stereo partly drawn)	6.0	10.0	-0.4	20.8	12.2	-3.8	nt	nt
COc1ccc(/C=C2\CN(Cc3ccccc3)C/C(=C\c3ccc(OC)c(O)c3)C2=O)cc1O	4.9	1.6	99.7*	101.6*	37.5	-68.7*	nt	nt	Mdm2-MdmX confirm=101.7*
Cc1nn(Cc2ccccc2)c(Cl)c1C(=O)OCC#N	-4.5	-7.4	10.4	8.6	20.4	-27.0	nt	nt

Assay outcomes as filed in PubChem BioAssay.
